39 compounds from PubChem BioAssay can be followed below.

Active and inactive are the calls of the source.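 How the source made its calls, unless noted: active means calcium signal rise above buffer-control mean plus 5 SD in both duplicates, and also a hit in the primary screen; inactive means the rest.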

The target in one assay is Short transient receptor potential channel 6 (Mus musculus) (UniProt Q61143). Briefly: TRPC6 potentiation by TRPC4 potentiator hits, confirmation, selectivity assay for TRPC4 potentiator project, HEK293 cells, membrane potential dye, duplicate (AID 434952;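 active means compound raising the membrane signal above positive-control mean plus 3 SD in both repeats, and a primary screen hit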). The note with it: HEK293 TRPC6, membrane potential dye fluorescence, at 10 µM, maximal acetylcholine added after compound.
Sequence of Short transient receptor potential channel 6 (Mus musculus) (Q61143 whole entry, looked up): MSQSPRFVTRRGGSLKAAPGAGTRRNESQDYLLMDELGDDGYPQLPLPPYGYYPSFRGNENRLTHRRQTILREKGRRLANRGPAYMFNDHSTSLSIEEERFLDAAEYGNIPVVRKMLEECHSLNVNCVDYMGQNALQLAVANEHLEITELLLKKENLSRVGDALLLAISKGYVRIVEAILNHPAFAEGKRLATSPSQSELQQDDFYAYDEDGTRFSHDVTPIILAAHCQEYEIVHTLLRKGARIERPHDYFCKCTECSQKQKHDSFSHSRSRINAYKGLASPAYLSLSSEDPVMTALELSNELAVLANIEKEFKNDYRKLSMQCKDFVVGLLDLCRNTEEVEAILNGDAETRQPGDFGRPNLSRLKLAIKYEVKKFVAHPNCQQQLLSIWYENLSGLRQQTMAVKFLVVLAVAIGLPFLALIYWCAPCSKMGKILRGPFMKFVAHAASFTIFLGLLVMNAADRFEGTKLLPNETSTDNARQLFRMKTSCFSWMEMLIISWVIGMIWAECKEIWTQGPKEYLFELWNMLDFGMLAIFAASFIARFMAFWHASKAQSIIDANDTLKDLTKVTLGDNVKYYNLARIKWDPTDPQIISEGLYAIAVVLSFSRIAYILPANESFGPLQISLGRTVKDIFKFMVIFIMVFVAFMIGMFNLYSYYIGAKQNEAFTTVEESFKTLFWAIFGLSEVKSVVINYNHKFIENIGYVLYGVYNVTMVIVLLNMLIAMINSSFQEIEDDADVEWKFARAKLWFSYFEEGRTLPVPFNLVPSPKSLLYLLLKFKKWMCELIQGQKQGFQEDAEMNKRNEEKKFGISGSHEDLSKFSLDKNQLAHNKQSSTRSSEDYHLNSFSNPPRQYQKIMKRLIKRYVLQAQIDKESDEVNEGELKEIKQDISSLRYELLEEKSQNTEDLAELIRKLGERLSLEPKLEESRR
For the compound `O=C(NC1CC1)c1ccc2c(c1)N(Cc1ccc(Cl)cc1)CCS2`, the result was inactive.
In the case of `O=C(Nc1ccc2c(c1)OCO2)c1cnn2cccnc12`, the result was inactive.
Same read-out and setting: to `CCc1nc2ccccc2n1Cc1ccccc1F` belongs “inactive”; to `CN(Cc1ccco1)C(=O)Cn1ncc2c([nH]c3ccccc32)c1=O`, “inactive”.
`CN1CCN(NC(=O)Nc2cc(Cl)cc(Cl)c2)CC1`: the outcome was inactive.
Still for that read-out and setting: to `Cc1ccc2nc(C(=O)N3CCc4c([nH]c5ccccc45)C3c3ccccn3)cn2c1` (configuration not stated) belongs “inactive”; to `Clc1ccc(N=C2SCC3CCCCN23)cc1` (configuration not stated), “inactive”; to `O=S(=O)(c1ccc(Oc2ccc(Br)cc2)cc1)N1CCOCC1`, “inactive”.
On the same count and under the same terms, under `O=S(=O)(Nc1ccc(S(=O)(=O)Nc2cccc3ccccc23)cc1)c1ccccc1` stands “inactive”; under `COc1ccc(N(C(=O)c2snc(C(N)=O)c2N)C(C(=O)NC2CCCCC2)c2ccc(C)o2)c(OC)c1` (configuration not stated), “inactive”.
Turning to `Cc1ccc(S(=O)(=O)Nc2ccc(N=Nc3ccc(O)cc3)cc2)cc1`, the result was inactive.
The same measure, in the same setting: under `O=C(c1ccccc1)c1coc2ccc(O)c(CN3CCOCC3)c12` stands “inactive”; under `CCOc1ccc(N=CNc2ccc(OCC)cc2)cc1`, “inactive”.
In the case of `COCCSc1ccccc1C(=O)N1CCC(Cc2ccccc2)CC1`, the result was inactive.
The same measure, in the same setting: to `O=C(c1ccccc1F)N1CCN(c2ccc([N+](=O)[O-])c3cccnc23)CC1` belongs “inactive”; to `Cc1ccc(NS(=O)(=O)c2cc(C(=O)N3CCc4ccccc4C3)ccc2Cl)cc1`, “inactive”.
As for `CCn1cc(CN2CCC(n3nccc3NC(=O)CCOc3ccccc3)CC2)c(C)n1`, the outcome was inactive.
On the same count and under the same terms, to `CCN1CCN(c2ccc(S(=O)(=O)N3CCCCC3)cc2NC(=O)COc2cc(C)ccc2Cl)CC1` belongs “inactive”; to `CN(C)CCCCOc1cccc(Br)c1`, “inactive”.
Still for that read-out and setting: to `CC(C)c1ccc(C(C)NCCS(=O)(=O)c2ccc(Br)cc2)cc1` (configuration not stated) belongs “inactive”; to `COc1cc2c(C(=O)N3CCN(C)CC3)c(CSc3ccccc3)n(C)c2cc1Br`, “inactive”.
Take `Cc1c(N2C(=O)/C(=C/c3ccccc3)SC2=S)c(=O)n(-c2ccccc2)n1C`: the result was inactive.
In the case of `Cc1n[nH]c(C)c1Cc1c(F)cccc1Cl`, the result was inactive.
Still for that read-out and setting: under `O=C(Nc1ccc([N+](=O)[O-])cn1)C1CCCCC1` stands “inactive”; under `O=c1[nH][nH]c(-c2ccccc2)c1C=Nc1ccc(F)cc1F`, “inactive”; under `COc1ccccc1C1/C(=C(\O)c2ccc3c(c2)OCCO3)C(=O)C(=O)N1Cc1cccnc1` (configuration not stated), “inactive”.
On to `CCN(CC)CCSc1nnc2c3ccccc3n(Cc3ccccc3)c2n1`, for which the outcome was inactive.
The same measure, in the same setting: to `CCCn1c(SCC(=O)N2c3ccccc3Sc3ccccc32)nc2c1c(=O)n(C)c(=O)n2C` belongs “inactive”.

The next assay has as its target Short transient receptor potential channel 4 (Mus musculus) (UniProt Q9QUQ5). Kind of assay: calcium flux activators in TRPC4/5HT1a cells, counter-screen for TRPC4 activator project, cell-based, second counter screen, HEK293 TRPC4/5HT1a, Fluo-4 (AID 434977). The note with it: Fluo-4 calcium flux, at 10 µM.
Regarding `COc1cc(/C=C2\C(=N)N3N=C(S(C)(=O)=O)SC3=NC2=O)ccc1OC(=O)c1cccs1`, the result was inactive.
The same measure, in the same setting: under `c1ccc(CN2CCN(c3nc4ccccc4s3)CC2)cc1` stands “inactive”; under `COc1ccccc1N(C(=O)c1snc(C(N)=O)c1N)C(C(=O)NCc1ccccc1)c1ccc(O)cc1` (configuration not stated), “inactive”; under `Cc1ccc(SC(CC(=O)c2ccc(C(C)(C)C)cc2)C(=O)O)cc1` (configuration not stated), “inactive”.
On the same count and under the same terms, under `COc1ccc(C2CC(=O)c3cnc(N4CCN(Cc5ccccc5)CC4)nc3C2)cc1` (configuration not stated) stands “inactive”; under `CC(=O)Nc1ccc(S(=O)(=O)N2CCN(CCCOc3cc(C)ccc3C)CC2)cc1`, “inactive”; under `COc1cc(/C=C/C(=O)OCC(=O)Nc2c(C)n(C)n(-c3ccccc3)c2=O)ccc1OCC#N`, “inactive”.
Still for that read-out and setting: to `Cc1cc2oc(C(=O)N(Cc3ccco3)C3CCS(=O)(=O)C3)cc(=O)c2cc1Cl` (configuration not stated) belongs “inactive”; to `CCOCCCn1cnc2c(c1=O)c1nc3ccccc3nc1n2-c1ccc(C)cc1`, “inactive”; to `O=C(c1ccccc1F)N1CCN(c2ccc([N+](=O)[O-])cc2-n2cccc2)CC1`, “inactive”.
Consider `CN(CC(=O)Nc1ccc(F)cc1)C(=O)COC(=O)c1ccccc1`, for which the outcome was inactive.
Same read-out and setting: under `O=C(NC1CC1)c1ccc2c(c1)N(Cc1ccc(Cl)cc1)CCS2` stands “inactive”.
`O=C(Nc1ccc2c(c1)OCO2)c1cnn2cccnc12`: the result was inactive.
For the compound `CCc1nc2ccccc2n1Cc1ccccc1F`, the outcome was inactive.
Turning to `CN(Cc1ccco1)C(=O)Cn1ncc2c([nH]c3ccccc32)c1=O`, the result was inactive.
On the same count and under the same terms, under `CN1CCN(NC(=O)Nc2cc(Cl)cc(Cl)c2)CC1` stands “inactive”.
As for `Cc1ccc2nc(C(=O)N3CCc4c([nH]c5ccccc45)C3c3ccccn3)cn2c1` (configuration not stated), the outcome was inactive.
Consider `Clc1ccc(N=C2SCC3CCCCN23)cc1` (configuration not stated), for which the outcome was inactive.
As to `O=S(=O)(c1ccc(Oc2ccc(Br)cc2)cc1)N1CCOCC1`, the outcome was inactive.
`O=S(=O)(Nc1ccc(S(=O)(=O)Nc2cccc3ccccc23)cc1)c1ccccc1`: the outcome was inactive.
Consider `COc1ccc(N(C(=O)c2snc(C(N)=O)c2N)C(C(=O)NC2CCCCC2)c2ccc(C)o2)c(OC)c1` (configuration not stated), for which the outcome was inactive.
For `Cc1ccc(S(=O)(=O)Nc2ccc(N=Nc3ccc(O)cc3)cc2)cc1`, the outcome was inactive.
With `O=C(c1ccccc1)c1coc2ccc(O)c(CN3CCOCC3)c12`, the result was inactive.
Regarding `CCOc1ccc(N=CNc2ccc(OCC)cc2)cc1`, the outcome was inactive.
Still for that read-out and setting: to `COCCSc1ccccc1C(=O)N1CCC(Cc2ccccc2)CC1` belongs “inactive”.
Regarding `O=C(c1ccccc1F)N1CCN(c2ccc([N+](=O)[O-])c3cccnc23)CC1`, the outcome was inactive.
The same measure, in the same setting: to `Cc1ccc(NS(=O)(=O)c2cc(C(=O)N3CCc4ccccc4C3)ccc2Cl)cc1` belongs “inactive”; to `CCn1cc(CN2CCC(n3nccc3NC(=O)CCOc3ccccc3)CC2)c(C)n1`, “inactive”.
The same measure, in the same setting: under `CCN1CCN(c2ccc(S(=O)(=O)N3CCCCC3)cc2NC(=O)COc2cc(C)ccc2Cl)CC1` stands “inactive”; under `CN(C)CCCCOc1cccc(Br)c1`, “inactive”; under `CC(C)c1ccc(C(C)NCCS(=O)(=O)c2ccc(Br)cc2)cc1` (configuration not stated), “inactive”.
Same read-out and setting: to `COc1cc2c(C(=O)N3CCN(C)CC3)c(CSc3ccccc3)n(C)c2cc1Br` belongs “inactive”; to `Cc1c(N2C(=O)/C(=C/c3ccccc3)SC2=S)c(=O)n(-c2ccccc2)n1C`, “inactive”.
As to `Cc1n[nH]c(C)c1Cc1c(F)cccc1Cl`, the outcome was inactive.
On the same count and under the same terms, under `O=C(Nc1ccc([N+](=O)[O-])cn1)C1CCCCC1` stands “inactive”; under `O=c1[nH][nH]c(-c2ccccc2)c1C=Nc1ccc(F)cc1F`, “inactive”.
Still for that read-out and setting: under `COc1ccccc1C1/C(=C(\O)c2ccc3c(c2)OCCO3)C(=O)C(=O)N1Cc1cccnc1` (configuration not stated) stands “inactive”; under `CCN(CC)CCSc1nnc2c3ccccc3n(Cc3ccccc3)c2n1`, “inactive”; under `CCCn1c(SCC(=O)N2c3ccccc3Sc3ccccc32)nc2c1c(=O)n(C)c(=O)n2C`, “inactive”.
